Autofluor counter: flagged as autofluorescent in microsphere protease counterscreen; compound autofluorescence counterscreen, microsphere flow cytometry; active compounds read high; fluorescence intensity (concentration not given with the values); 360,000 tested, 3.1% active; AID 624483; in the data active = fluorescence intensity above about 16000; inconclusive = no clear call, values can overlap the other calls
BoNT A protease: inhibitors of Botulinum neurotoxin A light chain protease; inhibition, % at 10 µM; 360,000 tested, 0.17% active; multiplex microsphere protease substrate cleavage, flow cytometry; AID 588499; also: plate controls were buffer without enzyme for full effect and enzyme alone for no effect
BoNT F protease: inhibitors of Botulinum neurotoxin F light chain protease; 360,000 tested, 0.22% active; inhibition, % at 10 µM; AID 588497; Multiplex microsphere protease cleavage assay, flow cytometry; in the data active = inhibition above about 35%, passing the limit was not always enough; inconclusive = no clear call, values can overlap the other calls; also: plate controls were buffer without enzyme for full effect and enzyme alone for no effect
MazF activator: increases E. coli MazEF RNase cleavage of RNA; FAM/BHQ RNA-DNA oligo cleavage fluorescence, 5 h; activation, % at 20 µM; P0AE70; AID 504720; 350,000 tested, 0.32% active; in the data active = activation above about 50%
Target sequence (P0AE70 whole entry, looked up): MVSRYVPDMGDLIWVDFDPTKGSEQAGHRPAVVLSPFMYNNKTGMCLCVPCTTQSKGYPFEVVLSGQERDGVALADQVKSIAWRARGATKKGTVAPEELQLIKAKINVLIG
Anthrax LF prot: inhibitors of Bacillus anthracis lethal factor protease; 360,000 tested, 0.12% active; P15917; inhibition, % at 10 µM; multiplex microsphere protease cleavage assay, LF; AID 588501; also: plate controls were buffer without enzyme for full effect and enzyme alone for no effect
An asterisk follows results filed as active. Most compounds without a hit are left out; they make up all but 3.7% or so of the library. Rule as the data show it, unless noted: active = inhibition above about 30%; inconclusive = no clear call, values can overlap the other calls; inactive = below that.

How did COC(=O)CSc1nc2nc(-c3cccs3)cc(C(F)(F)F)c2c(=O)[nH]1 do in these assays?
Autofluor counter: 3577; BoNT A protease: -3; BoNT F protease: -2; MazF activator: 1; Anthrax LF prot: 0

Results for CCOc1cc(C2C(C#N)=C(N)SC(N)=C2C#N)ccc1OCCN1CCOCC1 ?
Autofluor counter: 8863; BoNT A protease: 1; BoNT F protease: 4; MazF activator: 1; Anthrax LF prot: -3

How did Cc1cc(NC(=O)c2ccc(Cl)cc2)ccc1NC(=O)c1ccccc1Cl do in these assays?
Autofluor counter: 2820; BoNT A protease: 4; BoNT F protease: 37*; MazF activator: -14; Anthrax LF prot: -12

How did CC1(C)Cc2nc3oc4c(=O)n(CC(=O)Nc5ccccc5)cnc4c3cc2CO1 do in these assays?
Autofluor counter: 2473; BoNT A protease: 0; BoNT F protease: -4; MazF activator: 8; Anthrax LF prot: 1

How did Cc1ccc(C2CC(C(F)(F)F)n3nc(C(=O)NCc4ccco4)cc3N2)cc1 (stereo unspecified) do in these assays?
Autofluor counter: 24280*; BoNT A protease: inconclusive; BoNT F protease: -6; MazF activator: -5; Anthrax LF prot: -2

What do the screens show for `CC(C)(C)NC(=O)COc1ccc(CNn2nnnc2N)cc1`?
Autofluor counter: 3463; BoNT A protease: 0; BoNT F protease: 2; MazF activator: 9; Anthrax LF prot: 2

Results for CCN(CC)C(=O)CSc1nnc(-c2cc3ccccc3cc2O)n1CC ?
Autofluor counter: 23212*; BoNT A protease: -3; BoNT F protease: -7; MazF activator: 3; Anthrax LF prot: -4

How did Cc1ccc(N2CCN(S(=O)(=O)c3ccc4c(c3)n(C)c(=O)c(=O)n4C)CC2C)cc1 (stereo unspecified) do in these assays?
Autofluor counter: 9801; BoNT A protease: -2; BoNT F protease: -6; MazF activator: 2; Anthrax LF prot: 2

What do the screens show for `O=C(Nc1ccccc1)N1CCOCC1`?
Autofluor counter: 6476; BoNT A protease: 0; BoNT F protease: 3; MazF activator: 8; Anthrax LF prot: -5

What do the screens show for `COc1cccc2c1OCC/C2=N\NC(=O)COc1ccccc1C`?
Autofluor counter: 1897; BoNT A protease: 0; BoNT F protease: 1; MazF activator: 1; Anthrax LF prot: -3

Results for COc1cccc(CCNC(=O)C2CCC(=O)N(C3CC3)C2)c1OC (stereo unspecified) ?
Autofluor counter: 4883; BoNT A protease: 1; BoNT F protease: 1; MazF activator: 9; Anthrax LF prot: -1

Results for Cc1cccc(NC(=O)c2ccc(NCC3CCCO3)c([N+](=O)[O-])c2)c1 (stereo unspecified) ?
Autofluor counter: 2503; BoNT A protease: 0; BoNT F protease: 1; MazF activator: 121*; Anthrax LF prot: -3

What do the screens show for `O=C(Nc1ccccc1)c1ccc(N2CCN(c3ccccc3)CC2)c(S(=O)(=O)N2CCOCC2)c1`?
Autofluor counter: 13379; BoNT A protease: 16; BoNT F protease: 30; MazF activator: 9; Anthrax LF prot: -36

Results for CCOc1ccc(C(=O)NCc2cccnc2)cc1 ?
Autofluor counter: 4258; BoNT A protease: -1; BoNT F protease: -3; MazF activator: 4; Anthrax LF prot: -6

Results for O=C(NC1(C(F)(F)F)Oc2ccc(Cl)cc2O1)N1CCC2(CC1)OCCO2 (stereo unspecified) ?
Autofluor counter: 4037; BoNT A protease: 1; BoNT F protease: 5; MazF activator: -3; Anthrax LF prot: 0

Results for O=C(NCc1ccco1)c1cc2n(n1)C(C(F)(F)F)CC(c1ccc(F)cc1)N2 (stereo unspecified) ?
Autofluor counter: 4205; BoNT A protease: 0; BoNT F protease: 7; MazF activator: -2; Anthrax LF prot: -13

Results for COc1ccc(S(=O)(=O)N2CCCCCC2)cc1 ?
Autofluor counter: 22702*; BoNT A protease: 0; BoNT F protease: 1; MazF activator: 0; Anthrax LF prot: -2

How did O=C(CSc1nnnn1-c1ccccc1)N1CCc2ccccc2C1 do in these assays?
Autofluor counter: 22363*; BoNT A protease: -1; BoNT F protease: 0; MazF activator: 2; Anthrax LF prot: -2

Results for Oc1cccc(C=NN=C2c3ccccc3-c3ccccc32)c1 ?
Autofluor counter: 2927; BoNT A protease: 0; BoNT F protease: -3; MazF activator: 7; Anthrax LF prot: -5

How did Nc1c(S(=O)(=O)c2ccccc2)cnc2c(-c3ccc(F)cc3)cnn12 do in these assays?
Autofluor counter: 15012; BoNT A protease: 4; BoNT F protease: 6; MazF activator: 11; Anthrax LF prot: -3

Results for COCc1cc(C)nc(N2CCN(Cc3ccccc3)CC2)c1C#N ?
Autofluor counter: 4486; BoNT A protease: 1; BoNT F protease: 18; MazF activator: -2; Anthrax LF prot: -1

What do the screens show for `COc1ccc(NC(=O)NC2CCN(C(C)C)CC2)c(OC)c1`?
Autofluor counter: 16455*; BoNT A protease: inconclusive; BoNT F protease: 0; MazF activator: -6; Anthrax LF prot: -6

Results for CCOc1cc(S(=O)(=O)NCc2ccc(OC)cc2)c(OCC)cc1-n1cnnn1 ?
Autofluor counter: 23322*; BoNT A protease: inconclusive; BoNT F protease: 0; MazF activator: -6; Anthrax LF prot: -4

How did O=c1[nH]c2ccc(Cl)cc2c(-c2ccccc2)c1N1CCN(CCO)CC1 do in these assays?
Autofluor counter: 20528*; BoNT A protease: inconclusive; BoNT F protease: 1; MazF activator: 3; Anthrax LF prot: -1

How did COc1ccccc1CNC(=O)CCN1C(=O)COc2ccc(C)cc21 do in these assays?
Autofluor counter: 21217*; BoNT A protease: inconclusive; BoNT F protease: 5; MazF activator: 1; Anthrax LF prot: 0

How did CCOc1ccc(OCC)c(NC(=O)C2CCCN(c3ncccn3)C2)c1 (stereo unspecified) do in these assays?
Autofluor counter: 7567; BoNT A protease: 0; BoNT F protease: -12; MazF activator: -1; Anthrax LF prot: -6

How did Cc1cc(C)c(C)c(OCCCCn2cnc3ccccc3c2=O)c1 do in these assays?
Autofluor counter: 23324*; BoNT A protease: 0; BoNT F protease: -1; MazF activator: 2; Anthrax LF prot: -3

How did CC1(C)CC(=O)C2=C(C1)OC(N)=C(C#N)[C@@H]2c1ccccc1[N+](=O)[O-] do in these assays?
MazF activator: 78*

What do the screens show for `CCOc1ccc(N(CC(=O)N2CCCC2)S(=O)(=O)c2ccc(F)cc2)cc1`?
Autofluor counter: 4824; BoNT A protease: -3; BoNT F protease: -8; MazF activator: -5; Anthrax LF prot: -8

Results for OCCNc1nc2ccc(Cl)cc2[nH]1 ?
Autofluor counter: 22121*; BoNT A protease: 4; BoNT F protease: 4; MazF activator: 2; Anthrax LF prot: 0

How did CCOC(=O)c1sc(=S)n(-c2cc(F)ccc2F)c1N do in these assays?
Autofluor counter: 24008*; BoNT A protease: -1; BoNT F protease: -5; MazF activator: 5; Anthrax LF prot: -3
